The record followed here is PubChem BioAssay (NCATS).

Results filed as inconclusive are left out. A call without a number means that no potency is given here. The source made the active and inactive calls. Calls follow the shape of the full dose curve.

Sequence of Vitamin D3 receptor (Homo sapiens) (P11473 whole entry, looked up): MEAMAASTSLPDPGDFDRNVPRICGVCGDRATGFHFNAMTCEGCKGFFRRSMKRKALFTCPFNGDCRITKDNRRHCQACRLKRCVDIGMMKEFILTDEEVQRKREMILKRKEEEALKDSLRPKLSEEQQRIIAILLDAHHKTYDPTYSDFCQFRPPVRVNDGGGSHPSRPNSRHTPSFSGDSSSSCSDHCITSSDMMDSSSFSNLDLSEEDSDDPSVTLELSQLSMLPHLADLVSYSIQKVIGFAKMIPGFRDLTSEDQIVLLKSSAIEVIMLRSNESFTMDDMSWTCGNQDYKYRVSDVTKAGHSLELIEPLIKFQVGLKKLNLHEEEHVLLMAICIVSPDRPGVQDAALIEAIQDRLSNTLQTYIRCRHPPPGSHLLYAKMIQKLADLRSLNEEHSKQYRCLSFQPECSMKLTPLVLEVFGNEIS

The target of the test is Vitamin D3 receptor (Homo sapiens) (UniProt P11473). Briefly: qHTS assay for small molecule antagonists of vitamin D receptor signaling (AID 588541).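 Also: receptor activated by calcitriol during compound treatment.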 The conditions noted are these: HEK293T VDR-UAS-bla, beta-lactamase ratio, antagonist mode; series mostly up to 76.7 µM. The source says:
NIH Chemical Genomics Center [NCGC]
U.S. Environmental Protection Agency [EPA]
National Institutes of Environmental Health Sciences [NIEHS]
National Toxicology Program [NTP]
The Vitamin D receptor (VDR) is a member of nuclear hormone receptor superfamily and it plays a critical role in calcium homeostasis and bone metabolism. It plays a role in inducing cell differentiation, inhibiting cell growth and in thrombogenicity. So, VDR that mediates these effects represents a pharmacological target in prevention and treatment of hyperproliferative malignancies, such as cancer and psoriasis, cardiovascular, immunological, inflammatory and renal diseases etc.
NCGC Assay Protocol Summary
Using a beta-lactamase reporter-gene under control of Vitamin D receptor (VDR) response element, a cell-based assay [GeneBLAzer (VDR -UAS-bla assay developed by Invitrogen] was used to measure VDR ligands signaling. GeneBLAzer VDR -UAS-bla HEK293T cells were used with assay medium containing 2% charcoal-stripped FBS. The assay was performed in clear bottom black Greiner 1536-well plates. Library compounds were measured for their ability to inhibit the reporter gene activity. Compounds were screened in a titration series in 1536-well format. The fluorescence intensity (405 nm excitation, 460/530 nm emission) was measured using an EnVision plate reader. Data was normalized relative to 1-alpha,25-Dihydroxy vitaminD3 control (50 nM, 100%) and DMSO only wells (basal, 0%). Concentration-response titration points for each compound were fitted to the Hill equation yielding concentrations of half-maximal inhibition (IC50) and maximal response (efficacy) values.
qHTS protocol for VDR beta-lactamase assay in antagonist mode
[Step] [Parameter] [Value] [Description]
1. Reagent; 5 uL; 2000 cells/well
2. Incubation; 37 C for 5 hrs
4. Controls (DMSO); 23 nL,
5. Agonist (Stimulator); 1uL; 1-alpha,25-Dihydroxy vitaminD3 at 50 nM and 3 nM final concentrations
6. Incubation; 37 C for 16 hrs
7. Detection reagent; 1 uL of CCF4-dye
8. Incubation; RT for 2 hrs
9. Detection; Fluorescence; Envision plate reader
Turning to `COC(=O)c1ccccc1C(=O)O`, the Potency result was “inactive”.
Take `CCCCCOC(=O)COc1cc(N2C(=O)C3=C(CCCC3)C2=O)c(F)cc1Cl`: the Potency entry was “inactive”.
The value for `C[Si]1(C)O[Si](C)(C)O[Si](C)(C)O[Si](C)(C)O1` was “inactive”.
Turning to `CCCCN(CCCC)CCCC`, the Potency result was “inactive”.
The value for `CCC(C)(C)C1CCC(O)CC1` (stereo not given) was “inactive”; that for `OCCOCCOCCOCCO` was “inactive”; that for `CCCCC(CC)CN1C(=O)C2C3C=CC(C3)C2C1=O` (stereo not given) was “inactive”.
The value for `C=C(C)C(=O)OCCN(C)C` was “inactive”; that for `CN(C)c1nc(=O)n(C2CCC(O)CC2)c(=O)n1C` (stereo not given) was “inactive”.
As for `CCCCCCc1ccc(N)cc1`, the entry is “inactive”.
As to `O=C(O)CN(CCO)CCN(CC(=O)O)CC(=O)O`, the Potency entry is “inactive”.
As for `CO[Si](OC)(OC)c1ccccc1`, the entry is “inactive”.
The value for `C/C=C/C=C/CCCCCCCO` was “inactive”.
As for `CCCCCCCCCCCCCCC`, the entry is “inactive”; as for `CCCCCCCCCCCCCCC(=O)OC`, “inactive”.
Regarding `O=[N+]([O-])C(CO)(CO)CO`, the Potency result is “inactive”.
As for `FC(F)(F)c1ccc(Cl)c(Cl)c1`, the entry is “inactive”; as for `CCNc1nc(N)nc(Cl)n1`, “inactive”.
The value for `Nc1c(N=Nc2ccc(S(=O)(=O)CCOS(=O)(=O)O)cc2)c(S(=O)(=O)O)cc2cc(S(=O)(=O)O)c(N=Nc3ccc(S(=O)(=O)CCOS(=O)(=O)O)cc3)c(O)c12` was “inactive”; that for `CCCCC(CC)COC(C)=O` (stereo not given) was “inactive”.
As for `O=C(O)CCCCCCC(=O)O`, the entry is “inactive”; as for `NCCCCCCCCCCCC(=O)O`, “inactive”.
On to `CCCCCCCCCCCCCCN`, for which the Potency result is “inactive”.
In the case of `CCCCCCCCCCO`, the Potency entry was “inactive”.
The value for `Cc1ccc(C(C)(C)C)c(O)c1` was “inactive”.
In the case of `CCCCCCCC(=O)OC`, the Potency entry is “inactive”.
For `CCCCCCCC[Si](Cl)(Cl)Cl`, the Potency entry is “inactive”.
As for `CCCCCCCCCC[N+](C)(C)Cc1ccccc1`, the entry is “inactive”.
As for `CNc1nc(=O)n(C2CCCCC2)c(=O)n1C`, the entry is “inactive”; as for `CCCCCCCC/C=C\CCCCCCCCO`, “inactive”; as for `OC1CCC(C2CCCCC2)CC1` (stereo not given), “inactive”.
As for `CCOCCOCCOCC`, the entry is “inactive”; as for `CCCCC(CC)C(=O)OCCOCCOCCOC(=O)C(CC)CCCC` (stereo not given), “inactive”.
In the case of `C[Si](C)(C)N[Si](C)(C)C`, the Potency result is “inactive”.
The value for `Cc1ccc(N=Nc2c(O)ccc3ccccc23)c(C)c1` was “inactive”.
On to `CS(=O)(=O)c1ccc(Cl)cc1`, for which the Potency result was “inactive”.
As for `COc1cc(Cl)c(OC)cc1N`, the Potency result is “inactive”.
With `CCCCCCC(O)CCCCCCCCCCC(=O)OC` (stereo not given), the Potency entry was “inactive”.
As for `CN(C)C(=O)Nc1ccccc1`, the entry is “inactive”; as for `Cc1ccc(Cl)cc1Cl`, “inactive”.
